# The panel holds about 79,000 compounds, 15% with a hit somewhere; the sample as a whole holds those more often. A number with no mark means an inactive call. Active and inactive are the calls of the source. Cut-off read from the data, not from the text of the source: active = growth inhibition above about 70%; inactive = the rest.
# Test: NCI Yeast Anticancer Drug Screen. Data for the bub3 strain (AID 167)
# Conditions: S. cerevisiae bub3 mutant strain, at 50.0 µM (retest, dose inferred, filed as 5.0), stronger effect = higher value
# In short: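 Inhibition values come from growth of compound-treated mutant yeast normalised to vehicle-treated controls.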
row,SMILES,growth inhibition
1,Cc1ccc2c(c1)CC1(C2)Cc2ccc(C)cc2C1=O (stereo not given),88% (active)
2,NC1=CC(=O)c2ccccc2C1=O,93% (active)
3,CCCCC(CC(=O)O)c1ccc(Cl)cc1 (stereo not given),28%
4,OCCOCCO[P+]1(OCCOCCO)n2c3ccc2C(c2ccccc2)=C2C=CC(=N2)C(c2ccccc2)=c2ccc(n21)=C(c1ccccc1)C1=NC(=C3c2ccccc2)C=C1,99% (active)
5,Clc1ccc2[nH]c(-c3ccccc3)c(-c3ccccn3)c2c1,97% (active)
6,COc1cc(NS(C)(=O)=O)ccc1Nc1c2ccccc2nc2ccccc12,24%
7,COC1/C=C/OC2(C)Oc3c(C)c(O)c4c(c3C2=O)C(=O)C=C(NC(=O)/C(C)=C\C=C\C(C)C(OC=O)C(C)C(O)C(C)C(OC(C)=O)C1C)C4=O (stereo not given),5%
8,COc1ccc(CN(C)c2c(C)ccc3ccccc23)cc1,98% (active)
9,CCOC(=O)c1c(-c2ccccc2)csc1NC(=O)CBr,97% (active)
10,Nc1nc2nc(I)[nH]c2c(=O)[nH]1,3%
11,CC(CN(CC(=O)O)CC(=O)O)N(CC(=O)O)CC(=O)O.[Cl][Pd][Cl] (stereo not given),91% (active)
12,COC(=O)c1nc(=S)[nH]c(C(=O)OC)c1C(=O)c1ccc2ccccc2c1,98% (active)
13,O=C(Nc1ccccc1)OCCc1ccc(Br)cc1,7%
14,O=C(CCN1CCCCC1)/C(=C\c1ccc(Cl)cc1)c1ccccc1,98% (active)
15,FC(F)(F)c1nc(S)cc(=S)[nH]1,31%
16,CCCCC(=O)N/N=C/c1ccc([N+](=O)[O-])s1,94% (active)
17,CSC(=S)N/N=C(\C)c1nccnc1C,98% (active)
18,CC(=O)Oc1cc2c(cc1OC(C)=O)OCC(c1ccccc1)C2 (stereo not given),93% (active)
19,O=Cc1ccc(O)c2ccccc12,78% (active)
20,CC(=O)N(C1=C(Cl)C(=O)c2ccccc2C1=O)c1ccc(Cl)cc1,99% (active)

row,SMILES,growth inhibition
1,Cn1c2c(c3ccccc31)CCN1C[C@@H]3CCCC[C@H]3C[C@@H]21,0%
2,CCOc1ncc(Cl)c(OCC)n1,-3%
3,C=C1C(=O)OC2C1CC1OC2C(C)CCC/C(C)=C\CCC1(C)O (stereo not given),8%
4,CCCCN(CCCC)CCC(O)(c1ccc(OC)c2ccccc12)C(O)(CCN(CCCC)CCCC)c1ccc(OC)c2ccccc12 (stereo not given),99% (active)
5,CS/C(N)=N/NC(=O)CCC(=O)Nc1cc(Cl)c(Cl)cc1Cl,4%
6,COc1ccc(OC)c(N=Nc2c(C)[nH]n(C(N)=S)c2=O)c1,26%
7,O=C(CC(=O)c1ccccc1)CC1(O)CCCCC1,86% (active)
8,Nc1ccc2ccccc2c1Cc1c(O)ccc2ccccc12,63%
9,CC[n+]1c(/C=C/c2cc(C(=O)OC)n3c2sc2ccccc23)sc2ccccc21,99% (active)
10,O=CNc1ccc2c(c1)Cc1cc(NC=O)ccc1-2,-9%
11,O=C1CC(c2ccccc2)C(=O)N2C(=O)CC(c3ccccc3)C(=O)N12 (stereo not given),28%
12,CN1CCN(CCOC(=O)N2c3ccccc3Sc3ccccc32)CC1,-4%
13,COc1nc(Nc2ccc(/C=C/c3ccc(Nc4nc(OC)nc(N(CCO)CCO)n4)cc3S(=O)(=O)O)c(S(=O)(=O)O)c2)nc(N(CCO)CCO)n1,28%
14,NNC(=O)NN=C(c1ccccc1)c1ccccc1,-1%
15,CCOC(=O)C(Br)C(Br)c1cccc([N+](=O)[O-])c1 (stereo not given),99% (active)
16,CCCCCCC(O)C(CO)CCCCC (stereo not given),97% (active)
17,Oc1c(Br)c(Br)c(O)c(Br)c1Br,42%
18,CC(=O)n1nc2c(c1CC(C)C)C(=O)C(Nc1ccccc1)=CC2=O,99% (active)
19,CC(C)(CCBr)[N+](=O)[O-],-84%
20,Nc1ccccc1SCc1csc(-c2ccc(Cl)cc2)n1,98% (active)

# — PubChem BioAssay (NCI)
